A short description of experiment [1]: binders of probe aFSTL3 on microarray, primary screen, stem cell growth factor project, biochemical, small-molecule microarray, fluorescence 635/667 (AID 1064).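 Further: measures binding of the biotinylated anti-FSTL3 antibody to printed compounds.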 The settings on record: higher = more signal.
Experiment [2] can be described thus: binders from COS7 lysate, DM2A8 probe, primary screen, torsin A project, cell lysate, small-molecule microarray, fluorescence 635/667 (AID 1065). As to conditions: higher = more signal, COS7 lysate expressing mutant human TOR1A.
A short description of experiment [3]: binders of probe aFGF2 on microarray, primary screen, stem cell growth factor project, biochemical, small-molecule microarray, fluorescence 635/667 (AID 1067).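 Further: measures binding of biotinylated aFGF2 protein to printed compounds on slides; z-score merges feature fluorescence and signal-to-noise across triplicate slides.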 As to conditions: higher = more signal.
Experiment [4] can be described thus: binders of probe aFGF10 on microarray, primary screen, stem cell growth factor project, biochemical, small-molecule microarray, fluorescence 635/667 (AID 1071).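 Further: score merges 667 nm spot intensity and signal to noise from triplicate slides.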 The settings on record: higher = more signal.
Experiment [5] deals with Neurogenic locus notch homolog protein 2 (Homo sapiens) (UniProt Q04721). The experiment can be described thus: Notch2 binders on small-molecule microarrays, primary screen, biochemical, small-molecule microarray, 635 nm fluorescence, stem cell growth factors (AID 1073). The settings on record: Notch2 binding, higher = more signal.
Experiment [6] has as its target Pro-neuregulin-1, membrane-bound isoform (Homo sapiens) (UniProt Q02297). Nature of the experiment: NRG1 binders on small-molecule microarrays, primary screen, psychiatric disease protein project, biochemical, small-molecule microarray, fluorescence 635/667 (AID 1075).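 Further: score combines 667 nm spot fluorescence with signal to noise.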 As to conditions: NRG1 binding, 635 nm fluorescence, higher = more signal.
Experiment [7] has as its system Neuregulin-1 EGF-like domain. Nature of the experiment: binders of neuregulin-1 EGF-like domain, primary screen, biochemical, small-molecule microarray, 635 nm fluorescence (AID 1081).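 Further: binding of the protein to compounds printed on small-molecule microarray slides.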 As to conditions: small-molecule microarray binding, higher = more signal.
Experiment [8] is described as follows: FRG1 promoter luciferase signal modulators, primary screen, FRG1 inhibition for FSHD, cell-based, C2C12 myotubes, firefly/Renilla luciferase, luminescence (AID 1084). The settings on record: higher = more signal, called active from +8 up or from −8 down.
A short description of experiment [9]: binders of probe aFST on microarray, primary screen, stem cell growth factor project, biochemical, small-molecule microarray, fluorescence 635/667 (AID 1086).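 Further: score merges 667 nm fluorescence with signal-to-noise of each printed compound spot.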 As to conditions: higher = more signal.
Experiment [10] can be described thus: binders of probe aHhip on microarray, primary screen, stem cell growth factor project, biochemical, small-molecule microarray, fluorescence 635/667 (AID 1087).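 Further: score merges spot fluorescence at 667nm with spot signal to noise ratio.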 As to conditions: higher = more signal.
Experiment [11] has as its system PRMT1 (protein arginine N-methyltransferase 1). The experiment can be described thus: PRMT1 binders on small-molecule microarrays, primary screen, biochemical, small-molecule microarray, 635 nm fluorescence (AID 1088).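 Further: binding of Prmt1 protein to compounds spotted on small-molecule microarray slides.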 The settings on record: small-molecule microarray binding, higher = more signal.
Experiment [12] can be described thus: yeast growth modulation, basal conditions, primary screen, YJM789 clinical isolate, OD600, 24 h (AID 1089).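 Further: growth of clinical yeast isolate S. cerevisiae YJM 789 seeded 1000 cells per well; test concentration not given here.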 As to conditions: S. cerevisiae YJM789 growth, higher = more signal, called active from +8 up or from −8 down.
A short description of experiment [13]: fission yeast growth modulation, primary screen, strain 972, OD600, 24 h, no modulator (AID 1090).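 Further: basal condition with compound alone and no growth modifier present; test concentration not given here.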 As to conditions: S. pombe 972 growth, higher = more signal, called active from +8 up or from −8 down.
Experiment [14] is described as follows: S. cerevisiae growth modulation with rapamycin, primary screen, strain BY4716, OD600, 96 h (AID 1091). Further: test concentration not given here. As to conditions: higher = more signal, called active from +8 up or from −8 down.
Experiment [15] addresses Torsin-1A-interacting protein 2 (Homo sapiens) (UniProt Q8NFQ8). Nature of the experiment: LULL1 binders on small-molecule microarray, primary screen, cell lysate, human LULL1 lysate, 635/667 nm fluorescence (AID 1092).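 Further: probe is lysate of COS7 cells overexpressing human LULL1; score merges per-feature 667 nm fluorescence with signal-to-noise.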 As to conditions: hLULL1 lysate binding, 635 nm fluorescence, higher = more signal.
Experiment [16] in a line: E. coli growth modulation, two-sided OD650, primary screen, E. coli filamentation project, strain DRC41, 24 h (AID 1093).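 Further: MC1000 strain lacking acrAB efflux and sulA so SOS filamentation is blocked; test concentration not given here.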 The settings on record: OD650, 24 h, higher = more signal, called active from +8 up or from −8 down.
Experiment [17] can be described thus: small-molecule microarray binders of probe aLefty2, primary screen, biochemical, biotinylated probe, 635/667 nm fluorescence (AID 1094).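 Further: score merges spot fluorescence near 667 nm with spot signal-to-noise ratio.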 As to conditions: higher = more signal.
Experiment [18] deals with Noggin (protein binding on small-molecule microarray). The experiment can be described thus: Noggin binders on small-molecule microarray, primary screen, biochemical, 635/667 nm fluorescence (AID 1095).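 Further: score merges 667 nm feature fluorescence with signal to noise over triplicate slides.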 The settings on record: 635 nm fluorescence, higher = more signal.
The target in experiment [19] is Neurogenic locus notch homolog protein 3 (Homo sapiens) (UniProt Q9UM47). The experiment can be described thus: NOTCH3 binders on small-molecule microarray, primary screen, biochemical, 635/667 nm fluorescence (AID 1096). The settings on record: NOTCH3 binding, 635 nm fluorescence, higher = more signal.
Experiment [20] in a line: small-molecule microarray binders of probe aEGFR, primary screen, biochemical, biotinylated probe, 635/667 nm fluorescence (AID 1097).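 Further: probe is a biotinylated anti-EGFR antibody binding compounds printed on slides; score combines fluorescence near 667 nm and signal to noise of each spot.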 As to conditions: higher = more signal.

Calls of active or inactive are those of the source.

Sequence of Neurogenic locus notch homolog protein 2 (Homo sapiens) (Q04721 whole entry, looked up, canonical isoform): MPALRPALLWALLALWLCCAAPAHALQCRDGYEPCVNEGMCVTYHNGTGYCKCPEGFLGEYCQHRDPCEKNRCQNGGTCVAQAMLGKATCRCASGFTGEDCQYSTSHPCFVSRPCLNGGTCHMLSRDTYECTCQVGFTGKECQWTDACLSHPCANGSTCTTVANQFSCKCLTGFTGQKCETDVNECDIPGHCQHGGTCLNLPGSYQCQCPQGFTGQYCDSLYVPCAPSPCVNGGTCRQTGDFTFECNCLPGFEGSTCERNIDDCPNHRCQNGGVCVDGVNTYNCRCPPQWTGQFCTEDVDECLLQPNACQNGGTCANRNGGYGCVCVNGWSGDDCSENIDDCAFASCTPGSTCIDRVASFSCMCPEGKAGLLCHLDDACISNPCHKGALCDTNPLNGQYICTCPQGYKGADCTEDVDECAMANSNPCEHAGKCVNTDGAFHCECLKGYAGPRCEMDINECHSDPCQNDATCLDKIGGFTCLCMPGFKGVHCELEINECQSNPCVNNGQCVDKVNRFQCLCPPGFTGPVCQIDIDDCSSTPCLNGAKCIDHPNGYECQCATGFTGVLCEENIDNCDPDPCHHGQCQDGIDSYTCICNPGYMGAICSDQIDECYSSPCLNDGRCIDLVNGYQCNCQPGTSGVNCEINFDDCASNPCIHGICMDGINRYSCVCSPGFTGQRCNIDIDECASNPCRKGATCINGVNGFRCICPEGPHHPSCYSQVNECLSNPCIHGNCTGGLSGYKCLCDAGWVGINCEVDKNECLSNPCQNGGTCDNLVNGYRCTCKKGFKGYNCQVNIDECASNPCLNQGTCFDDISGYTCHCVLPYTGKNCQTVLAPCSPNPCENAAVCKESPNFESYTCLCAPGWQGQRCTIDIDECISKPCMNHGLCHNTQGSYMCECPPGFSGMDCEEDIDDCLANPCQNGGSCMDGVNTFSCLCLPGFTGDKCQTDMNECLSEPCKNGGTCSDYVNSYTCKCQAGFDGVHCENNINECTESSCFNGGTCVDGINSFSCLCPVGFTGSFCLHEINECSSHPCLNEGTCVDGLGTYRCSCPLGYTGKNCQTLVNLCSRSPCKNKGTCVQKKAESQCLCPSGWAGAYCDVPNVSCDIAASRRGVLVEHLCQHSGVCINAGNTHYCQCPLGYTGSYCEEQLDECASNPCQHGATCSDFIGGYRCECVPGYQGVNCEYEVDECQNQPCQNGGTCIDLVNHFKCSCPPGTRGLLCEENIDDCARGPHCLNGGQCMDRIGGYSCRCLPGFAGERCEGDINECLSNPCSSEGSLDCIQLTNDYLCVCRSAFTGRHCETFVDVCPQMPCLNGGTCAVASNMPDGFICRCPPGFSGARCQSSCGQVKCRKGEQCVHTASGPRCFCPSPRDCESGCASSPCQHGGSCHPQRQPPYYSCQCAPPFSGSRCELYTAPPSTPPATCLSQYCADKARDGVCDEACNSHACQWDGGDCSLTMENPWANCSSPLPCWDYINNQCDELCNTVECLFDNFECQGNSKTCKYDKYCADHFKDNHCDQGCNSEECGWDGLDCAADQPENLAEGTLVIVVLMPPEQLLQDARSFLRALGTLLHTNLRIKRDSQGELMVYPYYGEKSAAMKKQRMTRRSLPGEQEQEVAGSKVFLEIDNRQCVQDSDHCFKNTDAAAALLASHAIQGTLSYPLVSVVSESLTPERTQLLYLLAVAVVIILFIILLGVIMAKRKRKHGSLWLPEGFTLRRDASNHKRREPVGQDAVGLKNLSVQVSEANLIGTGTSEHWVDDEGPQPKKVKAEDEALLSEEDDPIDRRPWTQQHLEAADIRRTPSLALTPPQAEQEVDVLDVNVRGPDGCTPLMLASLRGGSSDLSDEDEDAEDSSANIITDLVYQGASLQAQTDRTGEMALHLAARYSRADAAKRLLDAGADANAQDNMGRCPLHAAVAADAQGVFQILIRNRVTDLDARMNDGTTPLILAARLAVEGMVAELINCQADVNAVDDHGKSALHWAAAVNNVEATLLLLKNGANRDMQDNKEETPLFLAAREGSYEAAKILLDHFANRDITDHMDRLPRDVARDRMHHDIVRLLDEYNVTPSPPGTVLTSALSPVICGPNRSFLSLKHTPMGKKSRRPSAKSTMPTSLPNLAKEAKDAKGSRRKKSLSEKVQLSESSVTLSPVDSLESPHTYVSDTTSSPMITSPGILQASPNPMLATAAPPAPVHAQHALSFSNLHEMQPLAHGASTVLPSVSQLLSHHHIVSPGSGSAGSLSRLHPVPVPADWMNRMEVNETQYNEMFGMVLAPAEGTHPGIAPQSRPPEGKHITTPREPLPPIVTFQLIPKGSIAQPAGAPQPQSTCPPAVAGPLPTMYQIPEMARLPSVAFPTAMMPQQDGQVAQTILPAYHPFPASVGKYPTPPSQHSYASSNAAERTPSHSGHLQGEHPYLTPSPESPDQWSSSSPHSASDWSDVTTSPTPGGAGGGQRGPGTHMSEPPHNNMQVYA
Sequence of Torsin-1A-interacting protein 2 (Homo sapiens) (Q8NFQ8 whole entry, looked up): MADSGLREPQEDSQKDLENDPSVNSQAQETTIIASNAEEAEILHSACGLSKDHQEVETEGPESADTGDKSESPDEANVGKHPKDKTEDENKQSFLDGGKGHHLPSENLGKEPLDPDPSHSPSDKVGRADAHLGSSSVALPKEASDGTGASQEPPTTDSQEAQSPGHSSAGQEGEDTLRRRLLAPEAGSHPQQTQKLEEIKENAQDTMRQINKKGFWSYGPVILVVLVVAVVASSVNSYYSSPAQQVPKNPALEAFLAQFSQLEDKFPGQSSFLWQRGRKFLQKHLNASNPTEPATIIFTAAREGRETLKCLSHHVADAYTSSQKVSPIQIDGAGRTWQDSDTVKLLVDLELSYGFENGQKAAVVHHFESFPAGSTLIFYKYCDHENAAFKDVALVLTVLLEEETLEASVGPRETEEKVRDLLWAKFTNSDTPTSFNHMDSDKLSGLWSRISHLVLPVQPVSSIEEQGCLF
Sequence of Pro-neuregulin-1, membrane-bound isoform (Homo sapiens) (Q02297 whole entry, looked up, the tested form may be a part, canonical isoform): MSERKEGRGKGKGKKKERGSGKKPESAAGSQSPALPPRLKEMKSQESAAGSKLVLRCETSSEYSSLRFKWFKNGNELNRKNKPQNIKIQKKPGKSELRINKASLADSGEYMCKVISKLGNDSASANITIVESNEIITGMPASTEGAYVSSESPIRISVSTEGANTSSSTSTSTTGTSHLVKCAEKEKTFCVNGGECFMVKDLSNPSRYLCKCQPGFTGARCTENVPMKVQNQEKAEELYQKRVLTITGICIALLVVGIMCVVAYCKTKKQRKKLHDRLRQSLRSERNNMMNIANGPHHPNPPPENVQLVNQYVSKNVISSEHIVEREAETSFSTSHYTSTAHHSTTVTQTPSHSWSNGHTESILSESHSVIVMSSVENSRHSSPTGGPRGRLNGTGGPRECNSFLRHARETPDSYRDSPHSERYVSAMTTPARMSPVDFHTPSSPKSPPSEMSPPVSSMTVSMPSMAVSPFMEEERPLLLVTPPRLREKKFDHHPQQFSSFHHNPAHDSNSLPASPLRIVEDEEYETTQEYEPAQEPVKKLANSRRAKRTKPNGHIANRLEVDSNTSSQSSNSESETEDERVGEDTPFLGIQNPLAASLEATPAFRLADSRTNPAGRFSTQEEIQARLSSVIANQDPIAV

As to `COC(=O)C(CC#Cc1ccc2c(c1)[C@]1(C(=O)N2)[C@H](C(=O)NC[C@H](O)c2ccccc2)[C@H]2C(=O)O[C@H](c3ccccc3)[C@H](c3ccccc3)N2[C@@H]1c1ccccc1OCCO)C(=O)OC`, the composite z-score is -0.266 in experiment [1]; 0.423 in [2]; -0.0996 in [3]; 0.558 in [4]; 1.08 in [5]; 1.27 in experiment [6]. Also, the composite z-score in [7] is 1.3; in experiment [9], 0.254; in experiment [10] it was 0.0749; in experiment [11], 1.54; in experiment [15], 2.89; in [17] it was -0.0598. For the same compound, the composite z-score in experiment [18] was 0.8; in experiment [19], 1.12; in [20], -0.0332. Further, the z-score was 0.0111 (inactive) in experiment [8]; 2.15 (inactive) in experiment [12]; -0.247 (inactive) in experiment [13]; 2.59 (inactive) in [14]; 2.13 (inactive) in experiment [16].

As to `CN1C(=O)C2C(C1=O)C1C=C(CCCO)C2C(C2CC2)N1Cc1cccc(OC(F)(F)F)c1` (stereo not given), the composite z-score in [1] was -0.143; in [2], -0.122; in experiment [3] it was -0.13; in [4] it was -0.203; in [5] it was -0.254; in experiment [6], 2. Also, the composite z-score is 1.3 in experiment [7]; 0.0794 in experiment [9]; -0.242 in [10]; 1.34 in [11]; 3.17 in experiment [15]; -0.224 in experiment [17]. The composite z-score in experiment [18] was -0.0767; in [19], 0.203; in experiment [20], -0.144. Also, the z-score in experiment [8] was -0.688 (inactive); in experiment [12], -1.07 (inactive); in [13] it was -1.58 (inactive); in experiment [14], -1.15 (inactive); in experiment [16], 0.179 (inactive).

On to `O=C(NCC(O)CO)C1N=C(c2ccc(OCCCO)cc2)N(c2ccccc2)O1` (stereo not given), for which the composite z-score in [1] is -0.279; in [2], 0.657; in experiment [3] it was 0.0073; in experiment [4], 0.643; in experiment [5] it was 0.575; in experiment [6], -0.168. For the same compound, the composite z-score in experiment [7] is 0.462; in experiment [9], -0.282; in [10] it was 0.136; in experiment [11] it was 1.55; in experiment [15] it was 1.8; in [17] it was -0.196. Moreover, the results for the composite z-score in experiment [18], in experiment [19] and in experiment [20] were 1.19, 0.882 and -0.0531, respectively. Moreover, the z-score in experiment [8] is 3.24 (inactive); in experiment [12] it was -0.375 (inactive); in experiment [13], -0.243 (inactive); in experiment [14], 0.13 (inactive); in experiment [16], 0.153 (inactive).

With `C=C(CCCC)/C(=C/C[C@H](OC(=O)c1ccncc1)c1ccc(OCCO)cc1)c1cnc2ccccc2c1`, the composite z-score is 0.102 in [1]; 1.23 in [2]; -0.121 in experiment [3]; 0.322 in experiment [4]; 1.12 in experiment [5]; 1.33 in experiment [6]. Further, the composite z-score was 1.23 in [7]; 0.402 in experiment [9]; -0.124 in experiment [10]; 1.51 in [11]; 1.26 in experiment [15]; -0.0306 in experiment [17]. Further, the composite z-score in experiment [18] came out at 1.17; in [19], 1.09; in experiment [20], 0.0129. Also, the z-score is -0.791 (inactive) in experiment [8]; 0.144 (inactive) in [12]; -2.06 (inactive) in experiment [13]; 0.199 (inactive) in experiment [14]; 0.7 (inactive) in experiment [16].

Take `CC(C)=C1C(=O)C(c2ccccc2)=C2CN3C(=O)N(CCc4ccccc4)C(=O)[C@]3(C)[C@H]21`: the composite z-score is 0.532 in [1]; -0.0272 in [2]; 0.15 in [3]; 0.265 in experiment [4]; 1.26 in experiment [5]; 1.81 in experiment [6]. The composite z-score in experiment [7] is 1.07; in experiment [9], 0.64; in [10], -0.0346; in [11], -0.638; in [15] it was 1.19; in experiment [17] it was 0.211. In addition, the figures for the composite z-score in [18], in experiment [19] and in [20] were -0.335, 0.451 and -0.0251, respectively. The z-score was 0.863 (inactive) in [8]; -0.37 (inactive) in experiment [12]; -0.262 (inactive) in experiment [13]; 1.48 (inactive) in experiment [14]; -1.27 (inactive) in experiment [16].

Values taken from PubChem BioAssay.
